The text below walks through data of PubChem BioAssay (NCATS).

The structures appear in SMILES notation. Results filed as inconclusive are left out. Entries that show only a call come without a potency. Active and inactive are the calls of the source. The call rests on the fitted dose curve; in most records, active means well fitted curve in the direction sought with a large enough effect; inconclusive means small, poorly fitted or top-dose-only effect, or another doubt; inactive means no such curve, though single readings can be large; an effect the other way counts as inactive or inconclusive.

The target of experiment [1] is Aldehyde dehydrogenase, mitochondrial (Homo sapiens) (UniProt P05091). Description: qHTS for Inhibitors of the Aldehyde Dehydrogenase Family (ALDH2) Primary screen (AID 2061308). Further: nearly all actives have a fitted effect of over 55% in size. To be noted: ALDH2 enzyme inhibition qHTS, 1536-well; series mostly up to 56 µM. A general note: qHTS replaces the single test concentration by a dilution series.
In experiment [2] the target is Retinaldehyde dehydrogenase 3 (Homo sapiens) (UniProt P47895). Description: qHTS for Inhibitors of the Aldehyde Dehydrogenase Family (ALDH1A3) Primary screen (AID 2061315). To be noted: ALDH inhibition qHTS; series mostly up to 56 µM.

Consider `C#CCCC(=O)Nc1sc2c(c1-c1nc3ccccc3s1)CCN(C(C)C)C2`, for which the Potency entry in experiment [1] and in experiment [2] was “inactive” throughout.
Consider `CC(C)(C)OC(=O)CC(=O)NNC(=O)c1cc2ccccc2[nH]1`, for which the Potency result in experiment [1] and in experiment [2] was “inactive” in each case.
With `O=C(NNC(=O)c1nc2ccccc2[nH]1)OCc1ccccc1`, the Potency entry in experiment [1] and in experiment [2] was “inactive” throughout.
Consider `Cc1cc2c(s1)c1c(n2C)C(=O)N(Cc2ccccc2F)C1`, for which the Potency result in experiment [1] and in experiment [2] was “inactive” each time.
`FC(F)(F)c1cccc(-c2nc(NCc3ccc(-c4ccnc(C(F)(F)F)c4)cc3)c3ccccc3n2)c1`: the Potency entry in experiment [1] and in experiment [2] was “inactive” in each case.
Turning to `Cc1ccc(-c2ccc(C(C)Nc3nc(-c4ccccc4C(C)C)ncc3C)cc2)cn1` (stereo not drawn), the Potency result in experiment [1] and in experiment [2] was “inactive” in each case.
In the case of `Cc1cc(NS(=O)(=O)c2ccc(NC(=O)c3ccc(Cl)c(Cl)c3)cc2)no1`, the Potency result in experiment [1] and in experiment [2] was “inactive” throughout.
Take `COC(=O)C12C(=O)C(C)=C(O)C1(C)C(C)=CC1C3(CO)CCC(O)C(C)(C)C3CCC12C` (stereo not drawn): the Potency entry in experiment [1] and in experiment [2] was “inactive” in each case.
In the case of `CC(C)(C)OC(=O)Cc1nnc(-c2nc3ccccc3[nH]2)o1`, the Potency entry in experiment [1] and in experiment [2] was “inactive” each time.
As to `Cc1ccc(S(=O)(=O)Nc2cnccc2C(=O)Nc2nc(-c3ccc(Oc4ccccc4)cc3)cs2)cc1`, the Potency result in experiment [1] and in experiment [2] was “inactive” throughout.
`CC(C)(C)c1ccc(-c2csc(N3CCC(C(N)=O)CC3)n2)cc1`: the Potency entry in experiment [1] and in experiment [2] was “inactive” each time.
On to `CC(=O)Nc1sc2c(c1-c1nc3ccccc3s1)CCS(=O)(=O)C2`, for which the Potency entry in experiment [1] and in experiment [2] was “inactive” each time.
In the case of `FC(F)(F)c1ccccc1-c1nc(NCc2cccs2)c2ccccc2n1`, the Potency result in experiment [1] and in experiment [2] was “inactive” throughout.
With `COc1cccc(-c2nnc3n2N=C(c2c(OC)cccc2OC)CS3)c1OC`, the Potency entry in experiment [1] and in experiment [2] was “inactive” each time.
